Among all 300,000 compounds or so, about 2,400 (0.8%) were called active. The sample holds actives, similar compounds and a random draw of the others, so the mix is not that of the screen. Unmarked numbers belong to inactive results.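 Rule for the calls: active = Every replicate reaches about 75%, or at least half do and their mean reaches it too (limit read from the data); inconclusive = At least half of replicates reach the limit but their mean does not; inactive = Under half of replicates reach the limit.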

This assay is described as follows: inhibitors of cytokine-induced beta cell apoptosis, primary screen, luminescence (AID 435005).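 Note: 0% = cytokine-treated negative control wells and 100% = positive control rescue; higher means more ATP so stronger rescue from cytokine killing.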 Particulars: INS-1E cytokine-induced death, ATP luminescence, 48 h; hits give high values; percent of positive-control rescue, neutral wells zero; concentration not given here.
For `Cc1cccc(NC(=S)Nc2ccc3cn[nH]c3c2)c1`, the protection from apoptosis is 124% (active).
The same measure for `COc1cc(SC)ccc1C(=O)NNC(=O)C1COc2ccccc2O1` (centres undefined): -1.75%; for `NS(=O)(=O)c1ccc2nc(NC(=O)C3=COCCO3)sc2c1`: -1.35%; for `COc1cccc(/C=N/Nc2ccc(Cl)nn2)c1`: 0.496%.
The value for `CCCOc1ccc(C(=O)NCCc2ccccc2)cc1` was 9.99%; that for `CC(=O)Nc1ccc(Nc2c3ccccc3nc3ccccc23)cc1` was 88.6% (active); that for `O=Cc1cn(Cc2ccccc2)nc1-c1cccnc1` was 0.63%.
The same measure for `COc1ccccc1-c1nnc2n1N=C(c1ccc(OC(F)F)c(OCC3CC3)c1)CS2`: 14.1%.
Take `Cc1ccc(S(=O)(=O)N(C)CC(=O)NCC(c2ccc(F)cc2)N2CCOCC2)cc1` (centres undefined): the protection from apoptosis is -2.01%.
On to `COc1ccc(NC(=O)CN(C)CC(=O)Nc2cccc(C(F)(F)F)c2)cc1`, for which the protection from apoptosis is -3.94%.
The same measure for `Cc1cc(N2CCN(S(=O)(=O)c3ccc(C)c(C)c3)CC2)c2ccccc2n1`: 10.4%.
With `C/C(=N\NC(=O)Cc1ccc(F)cc1)c1ccc(F)cc1`, the protection from apoptosis was -1.1%.
The same measure for `COc1ccc2c(c1)CCNC2Cc1ccc(OC)c(O)c1` (centres undefined): -7.35%; for `Cc1ccc(C(=O)Nc2ccc3c(c2)OCCO3)cc1S(=O)(=O)N1CCOCC1`: 10.2%.
The same measure for `O=C(N/N=C/c1ccccc1O)/C(=C/c1ccccc1)CCO`: 85.8% (active).
On to `C[C@H](CO)N1C[C@H](C)[C@@H](CN(C)S(=O)(=O)c2ccc(F)cc2)Oc2ccc(NC(=O)CCC(F)(F)F)cc2C1=O`, for which the protection from apoptosis was -4.6%.
With `CC(C)(C)NS(=O)(=O)NC(=O)C1=C(N2CCCC2)COC1=O`, the protection from apoptosis was -7.92%.
The same measure for `O=C(N/N=C/c1ccoc1)c1ccc(Cl)cc1Cl`: -6.52%.
The value for `O=S(=O)(NCC1CN(S(=O)(=O)c2ccc3c(c2)OCCO3)C1)c1c(F)cccc1F` was -0.452%.
The same measure for `O=C(/C=C/c1cccc([N+](=O)[O-])c1)N1CCN(Cc2ccccc2)CC1`: -1.33%; for `c1ccc2c(CCN3CCNC[C@H]3Cc3cccc4ccccc34)cccc2c1`: 1.24%.
For `CC(C)OCCCNc1ncnc2c1[nH]c1ccc(F)cc12`, the protection from apoptosis was 104% (active).
The same measure for `COc1ccc(C(=O)NC2CCCc3c2cnn3-c2cccc(C)c2C)c(OC)n1` (centres undefined): 32.4%; for `Oc1cccc(/C=N/Nc2ccc(Cl)nn2)c1O`: 107% (active).
